# Screening results: PubChem, National Center for Advancing Translational Sciences (NCATS)
# Hits are enriched below; roughly 6.5% of the tested compounds scored in any of these assays.
# LASV entry inh: qHTS for Inhibitors of binding or entry into cells for Lassa Virus | Lassa virus pseudotype entry inhibition, cell reporter | Potency, µM (top dose mostly 37.9 µM), without a hit: at the top dose activity change, negative = inhibition, actives largely listed as inhibitors | 1.2% of 300,000 active | AID 540256, 2011; calls by dose curve; tested in HEK293 cells; further: potency means the concentration at half of the fitted maximal effect; nearly all actives have a fitted effect of over 50% in size
# FMDV inh: High Throughput Screening for Foot and Mouth Disease Virus Antivirals; FMDV antiviral cell-based qHTS; Potency, µM (titrated, usually from 57.9 µM), without a hit: at the top dose activity change, negative = inhibition, actives largely listed as inhibitors; 1.2% of 410,000 active; AID 1159524, 2015; calls by dose curve; tested in HEK293T cells; further: read-out not given here; potency means the concentration at half of the fitted maximal effect; nearly all actives have a fitted effect of over 45% in size
# HCMV antiviral: qHTS Assay for inhibitors of the human cytomegalovirus (HCMV); HFF cells, HCMV-luciferase reporter, 72 h; stronger effect = lower value; activity change, negative = inhibition, % at 57.5 µM; 4.5% of 410,000 active; AID 1259415, 2018; in the data active means activity change below about -60%; inconclusive means no clear call, values can overlap the other calls; inactive means above about -39%
#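 Screen run at 2 compound doses on HFFs infected with reporter HCMV, MOI 1 PFU/cell. Luciferase activity from cell lysates at 72 h post infection gave inhibition relative to buffer-only and Salinomycin wells.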
# Marburg entry inh: qHTS for inhibitors of binding or entry into cells for Marburg Virus. Marburg virus pseudotyped entry inhibition, cell reporter. Potency, µM (titrated, usually from 37.8 µM), for inactives: top-dose activity change, negative = inhibition, hits mostly inhibitors. 1.8% of 300,000 active; calls by dose curve; tested in HEK293 cells; further: potency means the concentration at half of the fitted maximal effect
# VACV mCherry inh: qHTS for Stage-Specific Inhibitors of Vaccinia Orthopoxvirus: mCherry Reporter Primary qHTS | Potency, µM (top dose mostly 36.5 µM), without a hit: at the top dose activity change, negative = inhibition, most hits filed as inhibitors | Vaccinia virus mCherry reporter infection, fluorescence | 0.63% of 310,000 active; calls by dose curve; tested in A549 cells; further: potency means the concentration at half of the fitted maximal effect; nearly all actives have a fitted effect of over 35% in size
# VACV Venus inh: qHTS for Stage-Specific Inhibitors of Vaccinia Orthopoxvirus: Venus Reporter Primary qHTS. Vaccinia virus Venus reporter expression, fluorescence. Potency, µM (doses to about 36.5 µM), for the others: top-dose activity change, negative = inhibition, hits mostly inhibitors. 0.46% of 330,000 active; calls by dose curve; tested in A549 cells; further: potency means the concentration at half of the fitted maximal effect; nearly all actives have a fitted effect of over 30% in size
# An asterisk follows results filed as active; i = inactive; ? = inconclusive; . = no result shown; ! = not confirmed by another sample; [ ] = dose if it differs, or a comment. On the % scale 0 is the no-effect control and ±100 the full control effect.
SMILES,LASV entry inh,FMDV inh,HCMV antiviral,Marburg entry inh,VACV mCherry inh,VACV Venus inh
Cc1ncc2c(c1CNS(=O)(=O)c1cccs1)CCN(C(=O)/C=C/c1cc(F)cc(F)c1)C2,.,-5.5%,.,.,-19.6%,-12.1%
C=C1C(=O)OC2C1CCC(C)C1(O)C=CC(=O)C21C (configuration not stated),.,39.8µM*,-108.0*,.,?,-26.0%
COc1cccc(C(=O)OCC(=O)N2CCC(Cc3ccccc3)CC2)c1OC,.,?,28.0,.,.,.
Cc1nc(NCCc2ccccc2)c2oc3ccccc3c2n1,0.4%,?,-80.7*,?,.,.
CCOC(=O)N1CCN(C(=O)CSCc2nc(-c3ccccc3F)oc2C)CC1,-6.2%,-27.6%,-80.5*,?,.,.
Cc1cc(OCCCCNC(C)C)cc(C(C)C)c1,?,-18.4%,-6.1,14.6µM*,?,-18.1%
COc1ccc2sc3cccc(NCCN(C)C)c3c(=O)c2c1,.,16.5%,1.7,.,3.3%,-26.8%
N/C(=N\N=C\c1ccc(O)cc1)c1nonc1N,?,-6.6%,18.8,20.6µM*,i,1.1%
S=C(Nc1ccccn1)Nc1ccccc1Cl,-11.6%,41.1%,-82.8*,8.7%[46.1 µM],i,-7.8%
Cc1ccc(C)c(CNC(=O)C2CCCCN2S(=O)(=O)c2ccc(F)cc2)c1 (configuration not stated),?,-23.4%,-3.2,.,-11.9%,-6.6%
COc1ccc(/C(O)=C2\C(=O)C(=O)N(Cc3ccco3)[C@@H]2c2cccs2)cc1,.,.,.,-1.1%,.,.
Cc1cccc(OCCC(=O)Nc2ccc(C)c(S(=O)(=O)N3CCCCC3)c2)c1,?,-8.6%,-64.5*,?,?,?
COC(=O)CS(=O)(=O)c1nnc([C@H](Cc2ccccc2)NC(=O)OC(C)(C)C)o1,?,31.6µM*,79.2,?,-23.1%,3.5%
O=C(Nc1ccccc1)c1ccc(F)c(S(=O)(=O)N2CCOCC2)c1,-21.0%,-4.5%,-13.7,2.1%,.,.
Cc1cccc(C)c1NC(=O)Cn1c(=O)n(Cc2ccco2)c(=O)c2ccc(C(=O)NC3CCCC3)cc21,?,?,-10.6,-12.3%[46.1 µM],-7.5%,-13.1%
O=c1c2ccccc2oc2ccc(-c3ccoc3)cc12,.,.,.,.,-4.3%,-5.8%
CCCCCCCCCC[N+](C)(C)CC/C=C1/c2ccccc2Sc2ccc(Cl)cc21,.,?,.,.,?,11.2µM*
CCCS(=O)(=O)NCc1c(C)ncc2c1CCN(C(=O)c1ccc3[nH]c4c(c3c1)CCCC4)C2,.,-12.4%,.,.,-10.2%,6.8%
COc1ccc(-c2nc3scc(CCNS(=O)(=O)c4c(C)cc(C)cc4C)n3n2)cc1OC,-23.0%[46.1 µM],22.6%,39.0,.,-12.7%,-10.4%
Cc1ccc(C2=NN(CC(=O)NCCc3ccc(Cl)cc3)C(=O)CC2)cc1,8.2%[46.1 µM],0.0%,-10.4,.,-9.1%,-11.0%
CCc1ccc(S(=O)(=O)NCc2nc3cccnc3n2Cc2ccccc2Cl)cc1,?,13.1%,?,.,-17.9%,-12.0%
COc1ccc(OC)c(-c2ccnc(-n3ncc(C(=O)N(C)CCc4ccccn4)c3C)n2)c1,.,-10.8%,.,.,-15.3%,-3.8%
COc1ccccc1C1(O)CCN(CC(=O)Nc2nc(-c3ccccc3)cs2)CC1,5.62µM*,25.1µM*,-12.0,?,-19.7%,-10.0%
Cc1oc2ccc(O)c(CN(C)Cc3ccccc3)c2c1C(=O)Nc1cccc(Cl)c1C,?,?,-66.2*,?,-21.9%,-16.4%
O=[N+]([O-])c1cccc(N/N=C/c2cc([N+](=O)[O-])ccc2O)c1,?,-27.3%,-9.2,?,-22.0%,-23.9%
SMILES,LASV entry inh,FMDV inh,HCMV antiviral,Marburg entry inh,VACV mCherry inh,VACV Venus inh
Cc1oc2ccc(O)c(CN3CCCCCC3)c2c1C(=O)Nc1cccc(C(F)(F)F)c1,?,-28.8%,-86.0*,?,-2.6%,?
Cc1cc(OC(=O)c2ccco2)c2c3c(c(=O)oc2c1)CCCC3,?,?,-66.7*,11.2µM*,i,11.7%
CCOc1ccc(CCNC(=O)c2cnc3sc(N4CCCCCC4)nn3c2=O)cc1,?,?,20.6,.,-8.4%,?
Cc1ccc(/C=N/Nc2cccc(C(=O)O)c2)s1,1.58µM*,3.55µM*,118.9,1.12µM*,i,-9.5%
Cc1ccc(OCC(=O)c2cc(C)n(CC(F)(F)F)c2C)c([N+](=O)[O-])n1,-22.3%[46.1 µM],-22.4%,-30.3,-3.0%[46.1 µM],i,-17.7%
CCCCNC(=O)C(C)(C)n1cc(NC(=O)c2cc(C)oc2C)cn1,.,.,2.8,.,.,.
CC1CCN(c2ccccc2NC(=O)c2ccc([N+](=O)[O-])o2)CC1,.,-2.0%,-9.7,-10.9%[46.1 µM],14.1%,9.4%
CN(c1cccc(Cl)c1)S(=O)(=O)c1cccc(C(=O)Nc2nc3ccccc3[nH]2)c1,?,12.6µM*,-99.4*,22.4µM*,?,11.2µM*
COc1cc(/C=N/N=C(N)N)ccc1OCc1ccccc1Cl,.,-38.7%,-100.2*,.,.,.
O=C1C(Nc2cccc(O)c2)=C(N2CCCCC2)C(=O)c2ccccc21,-24.3%,.,-28.0,?,-0.9%,-19.9%
CCOc1ccc(NC(=O)c2cnn3c2NC(C)=C(C(=O)Nc2ccc(Cl)cc2)C3c2ccc(OC)c(OC)c2)cc1 (configuration not stated),?,-21.5%,-28.8,-1.7%[46.1 µM],-8.2%,-11.3%
O=C(C[C@H]1C[C@H](C(=O)N2CCCCC2)[C@@]2(CCc3ccccc3)c3[nH]c4ccc(Cl)cc4c3CCN2C1=O)NCCCn1ccnc1,.,?,-24.8,.,-19.8%,11.2µM*
CNc1nc(NCc2cccc(OC)c2)c2sccc2n1,.,?,?,.,12.2%,-11.0%
Cc1snc(S(=O)(=O)/C(C#N)=N/Nc2cccc(C(F)(F)F)c2)c1C#N,5.4%,27.7%,.,0.4%,11.2µM*,?
O=C(Nc1ccc(N2CCN(C(=O)c3ccccc3)CC2)cc1)c1cc([N+](=O)[O-])ccc1N1CCOCC1,5.9%,-22.9%,9.1,0.631µM*,i,-18.5%
CC1CCCN(CCS(=O)(=O)c2ccccc2)C1 (configuration not stated),9.3%[46.1 µM],24.8%,5.9,?,10µM*,?
CN(C)CCNc1nc2sc3c(c2c(=O)n1Cc1ccccc1)CCCCC3,7.7%,-7.3%,-20.1,10µM*,-8.9%,-9.4%
O=C(CSc1nnc(-c2ccccn2)o1)Nc1ccccc1,-12.9%,2.9%,43.1,?,-16.9%,-12.3%
CC1CCCN(CCCNC(=O)c2ccc3c(c2)N(Cc2ccccc2F)C(=O)c2ccccc2S3(=O)=O)C1 (configuration not stated),-19.1%[46.1 µM],2.9%,-70.2*!,?,?,-26.3%
